Activity calls are given as the source filed them. Entries that show only a call come without a potency. Calls come from the whole dose curve; as a rule, active = well fitted curve in the direction sought with a large enough effect in the repeat runs; inconclusive = weak or mixed curves; inactive = flat fitted curve, though single readings scatter.

The text below walks through data of PubChem BioAssay (Tox21).

This test can be described thus: qHTS assay to test for compound auto fluorescence at 590 nm (red) in HEK293 cell free culture (AID 720683). Particulars: cell-free medium autofluorescence, Ex540/Em590 red; series mostly up to 46 µM. In short, it runs like this: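 Red-channel autofluorescence of compounds in culture medium (DMEM, 10% FBS), no cells, measured at 540/590 nm. Rose Bengal sodium is the reference fluorophore for equivalence.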
As for `CCN(CC)CCOc1ccc(-c2nc3cc(Cl)ccc3s2)cc1`, the Potency entry was “inactive”.

For the compound `O=C(O)CCC/C=C\C[C@@H]1[C@@H](/C=C/[C@@H](O)COc2cccc(C(F)(F)F)c2)[C@H](O)C[C@@H]1O`, the Potency entry was “inactive”.

For the compound `OCC(O)COc1ccc(Cl)cc1` (centres undefined), the Potency result was “inactive”.

In the case of `CC(Oc1ccccc1)C(=O)N[C@@H]1C(=O)N2[C@@H]1SC(C)(C)[C@@H]2C(=O)O` (some centres undefined), the Potency result was “inactive”.

As to `C=CCNC1=C2C[C@@H](C)C[C@H](OC)[C@H](O)[C@@H](C)/C=C(\C)[C@H](OC(N)=O)[C@@H](OC)/C=C\C=C(/C)C(=O)NC(=CC1=O)C2=O`, the Potency entry is “inactive”.

Turning to `COCC(=O)Nc1cc(Sc2ccccc2)ccc1N=C(NC(=O)OC)NC(=O)OC`, the Potency result is “inactive”.

In the case of `CCCCCCCCCCCCCCCC(=O)OC[C@@H](O)[C@H]1OC[C@H](O)[C@H]1O`, the Potency entry was “inactive”.

As for `CCN(CC)Cc1cc(Nc2ccnc3cc(Cl)ccc23)ccc1O`, the Potency result was “inactive”.

As to `C=CC[C@@H]1/C=C(\C)C[C@H](C)C[C@H](OC)[C@H]2O[C@@](O)(C(=O)C(=O)N3CCCC[C@H]3C(=O)O[C@H](/C(C)=C/[C@@H]3CC[C@@H](O)[C@H](OC)C3)[C@H](C)[C@@H](O)CC1=O)[C@H](C)C[C@@H]2OC`, the Potency result is “inactive”.

On to `CN(C)CCC=C1c2ccccc2C(C)(C)c2ccccc21`, for which the Potency entry was “inactive”.

In the case of `CN1CC(O)c2cc(N=NC(N)=O)c(O)cc21` (centres undefined), the Potency entry was “inactive”.

Consider `CCOC(=O)Cc1cccc(-c2cc(CCCCCCc3ccc(O[C@H]4O[C@H](COC(C)=O)[C@@H](OC(C)=O)[C@H](OC(C)=O)[C@@H]4OC(C)=O)c(-c4cccc(CC(=O)OCC)c4)c3)ccc2O[C@H]2O[C@H](COC(C)=O)[C@@H](OC(C)=O)[C@H](OC(C)=O)[C@@H]2OC(C)=O)c1`, for which the Potency entry is “inactive”.

Turning to `CCCC(=O)O[C@]1(C(=O)COC(C)=O)CC[C@H]2[C@@H]3C[C@H](F)C4=CC(=O)C=C[C@]4(C)[C@@]3(F)[C@@H](O)C[C@@]21C`, the Potency entry is “inactive”.

For the compound `C=C1CC2C3CCC4=CC(=O)C=C[C@]4(C)[C@@]3(F)[C@@H](O)C[C@]2(C)[C@@]1(O)C(=O)COC(C)=O` (some centres undefined), the Potency result was “inactive”.

For the compound `C[C@H]1[C@@H](OC(=O)CCC(=O)O)O[C@@H]2OC3(C)CC[C@H]4[C@H](C)CC[C@@H]1[C@@]24OO3`, the Potency entry is “inactive”.

As to `OCCO[C@@H]1[C@@H](O)[C@H](O)[C@@H](CO)O[C@@H]1O`, the Potency entry is “inactive”.

As to `CN[C@@H]1[C@H](O[C@H]2[C@H](O[C@H]3[C@H](O)[C@@H](O)[C@H](N=C(N)N)[C@@H](O)[C@@H]3N=C(N)N)O[C@@H](C)[C@]2(O)C=O)O[C@@H](CO)[C@H](O)[C@H]1O`, the Potency result was “inactive”.

Regarding `O=C(Cc1cccs1)N[C@@H]1C(=O)N2C(C(=O)[O-])=C(C[n+]3ccccc3)CS[C@H]12`, the Potency result was “inactive”.

For `Clc1cc(Cl)c(OCC#CI)cc1Cl`, the Potency result is “inactive”.

For the compound `C[N@+]12CCCC[C@@H]1CCC(=C(c1cccs1)c1cccs1)C2`, the Potency result was “inactive”.

For `CC1(O)CCC(C(C)(C)O)CC1` (centres undefined), the Potency entry is “inactive”.

For `CC#CCC(C)[C@H](O)/C=C/[C@@H]1[C@H]2c3cccc(CCCC(=O)O)c3O[C@H]2C[C@H]1O` (some centres undefined), the Potency entry is “inactive”.

As to `CCN(CC)CCCC(C)Nc1cc(/C=C/c2ccccc2Cl)nc2cc(Cl)ccc12` (centres undefined), the Potency entry is “inactive”.

With `CCCCC(=O)OCC(=O)[C@]1(O)Cc2c(O)c3c(c(O)c2[C@@H](O[C@H]2C[C@H](NC(=O)C(F)(F)F)[C@H](O)[C@H](C)O2)C1)C(=O)c1c(OC)cccc1C3=O`, the Potency result is “inactive”.

For `CC1(C)S[C@@H]2[C@H](NC(=O)C3(N)CCCCC3)C(=O)N2[C@H]1C(=O)O`, the Potency result is “inactive”.

Turning to `CC[C@]1(O)CC2CN(CCc3c([nH]c4ccccc34)[C@@](C(=O)OC)(c3cc4c(cc3OC)N(C)[C@H]3[C@@](O)(C(N)=O)[C@H](O)[C@]5(CC)C=CCN6CC[C@]43[C@@H]65)C2)C1` (some centres undefined), the Potency entry is “inactive”.

As to `CC(=O)Nc1ccc(NC(=S)NC(=O)c2ccc(C(C)(C)C)cc2)cc1`, the Potency result was “inactive”.

On to `CO[C@H]1O[C@@H]2O[C@@]3(C)CC[C@H]4[C@H](C)CC[C@@H]([C@H]1C)[C@@]24OO3`, for which the Potency result is “inactive”.

As for `OC(CN1CCCCC1)c1cc(-c2ccccc2)on1` (centres undefined), the Potency result is “inactive”.

In the case of `CC(C)(C)C1(O)CCN2CC3c4ccccc4CCc4cccc(c43)C2C1` (centres undefined), the Potency entry was “inactive”.

Consider `NC[C@@H]1O[C@H](O[C@H]2[C@@H](O)[C@H](O[C@@H]3[C@@H](O)[C@H](N)C[C@H](N)[C@H]3O[C@H]3O[C@H](CO)[C@@H](O)[C@H](O)[C@H]3N)O[C@@H]2CO)[C@H](N)[C@@H](O)[C@@H]1O`, for which the Potency result was “inactive”.

With `CN(C)c1ccc(C(=C2C=CC(=[N+](C)C)C=C2)c2c(O)c(S(=O)(=O)[O-])cc3cc(S(=O)(=O)O)ccc23)cc1`, the Potency entry is “inactive”.

For `CCN(CC)CCOC(=O)c1ccc(N)cc1Cl`, the Potency entry was “inactive”.

As to `CCCCCCCCCCCCCCCCCC(=O)[O][Al]`, the Potency entry is “inactive”.

As for `CCC(C)[C@H]1O[C@]2(C=C[C@@H]1C)C[C@@H]1C[C@@H](C/C=C(\C)[C@@H](O[C@H]3C[C@H](OC)[C@@H](O[C@H]4C[C@H](OC)[C@H](NC(C)=O)[C@H](C)O4)[C@H](C)O3)[C@@H](C)/C=C/C=C3\CO[C@@H]4[C@H](O)C(C)=C[C@@H](C(=O)O1)[C@]34O)O2` (some centres undefined), the Potency entry was “inactive”.

Take `CC(C)NCC(O)COc1ccccc1-n1cccc1` (centres undefined): the Potency entry is “inactive”.

For the compound `CC(C)(C)NC(=O)[C@H]1CC[C@H]2[C@@H]3CC=C4C=C(C(=O)O)CC[C@]4(C)[C@H]3CC[C@]12C`, the Potency result was “inactive”.

Take `CC1=C(/C=C/C(C)=C/C=C/C(C)=C/C=C/C=C(C)/C=C/C=C(C)/C=C/C2=C(C)C(=O)CCC2(C)C)C(C)(C)CCC1=O`: the Potency entry is “inactive”.

As to `CCOC(=O)c1cc(-c2ccccc2)nc2ccc(C)cc12`, the Potency result was “inactive”.
